Activation data for 91 molecules are collected here from PubChem BioAssay AID652126 (The Scripps Research Institute Molecular Screening Center, 2013).

Out of some 370,000 compounds screened, about 3,700 (1%) were called active. For the sample, actives were picked, then their nearest neighbours and some compounds at random. Values without a mark were called inactive.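 How the source made its calls: active means activation above the mean over all tested compounds plus 3 SD (cut at about 0.9% in these data); inactive means the rest.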

This assay relates to Nuclear hormone receptor DAF-12 (Strongyloides stercoralis). As to the kind of experiment: ssDAF-12 driven luciferase reporter activation – cell-based, luminescence, HEK293, GRIP1 co-expression, lit1-tk-luc, primary screen (AID 652126).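 Further: 0% = DMSO-only wells and 100% = 3 µM delta7-dafachronic acid wells.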 As to conditions: HEK293 ssDAF-12/GRIP1 lit1-tk-luc reporter, at 6.8 µM, hits give high values, % of 3 µM dafachronic acid response. (In general: A reporter such as luciferase makes a cellular process visible.)
For the molecule `CC(C)N1CCCCC(NC(=O)c2ccc3ccccc3c2)C1=O` (stereo unspecified), the activation was -0.75%.

As for `Cc1cc(NC(=O)CSCc2ccccc2C)no1`, the activation was -1.6%.

On to `COc1ccc(CC(=O)NCc2nnc(SCC(=O)Nc3ncc(C)s3)n2C)cc1`, for which the activation is -1.52%.

Take `O=C(CN1CCSCC1)N/N=C/c1ccc(Cl)cc1`: the activation is 1.53% (active).

For `Clc1ccc(-n2c(COc3ccccc3)nnc2SCc2nc3ccccc3[nH]2)cc1`, the activation is -1.69%.

For the molecule `CN(C)/C=C1/C(=O)Nc2ccccc21`, the activation was 1.06% (active).

As to `COc1ccc(-n2c(SCC(=O)Nc3ccc(C)c(Cl)c3)nc3ccccc3c2=O)cc1`, the activation is -2.01%.

As to `COc1ccccc1S(=O)(=O)NCc1ccc(C(=O)N(C)Cc2ccc(F)cc2)cc1`, the activation is -1.02%.

As for `NCC(=O)c1cccc2ccc[n+]([O-])c12`, the activation is -0.72%.

Take `O=C(/C=C/Nc1ccc(S(=O)(=O)Nc2cnc3ccccc3n2)cc1)c1cccnc1`: the activation was -0.79%.

For `Clc1ccc(-n2c(SC/C=C/c3ccccc3)nnc2-c2ccco2)cc1`, the activation is -1.68%.

Take `O=C(CCCCCN1C(=O)C2C3C=CC(C3)C2C1=O)Nc1ccccn1` (stereo unspecified): the activation was -1.93%.

For `Cc1cccc(/C(N)=N/OC(=O)c2ccccc2Cl)c1`, the activation is 1.96% (active).

Take `Cn1c(SCC(=O)c2ccccc2)ncc(C(=O)Nc2ccc(F)cc2)c1=O`: the activation was -0.84%.

In the case of `CC(C)NC(=O)CSc1nnc(COc2ccccc2Cl)o1`, the activation was 1.16% (active).

For the molecule `COC[C@@H]1CCCN1c1ccc2c(c1)O[C@H](C)CCN(C1CC1)S2(=O)=O`, the activation is -1.91%.

`COc1cccc(-c2nc3cc(C)ccc3o2)c1`: the activation is 2.34% (active).

For `COC(=O)[C@]12C[C@H](CC(=O)NCc3ccccc3)C(=O)N(CCC3=CCCCC3)C1=C[C@H](C(C)C)O[C@@H]2C1CC1`, the activation was -1.77%.

In the case of `Nc1nc(Nc2ccccc2F)nc(NC2CCCCC2)c1[N+](=O)[O-]`, the activation is -0.48%.

For `COc1cccc(N(CC(=O)NCCSc2ccccn2)S(C)(=O)=O)c1`, the activation was -1.16%.

As to `c1ccc(-c2cc(-c3ccccc3)[nH]n2)cc1`, the activation is 2.27% (active).

Turning to `O=C(CSc1nnc(-c2cccc(Cl)c2)n1Cc1ccco1)Nc1ccc(OCc2ccccc2)cc1`, the activation is -1.14%.

Regarding `O=S1(=O)c2ccc(Br)cc2OC[C@H](Cc2ccccc2)N1Cc1cn(Cc2ccccc2)nn1`, the activation was -1%.

`CC(=O)c1cc(-c2ccc3ccccc3c2)c(=O)n2c1CCC2`: the activation is -1.47%.

As for `COc1ccc(S(=O)(=O)N2CCOCC2)cc1C(=O)NC1CCCCC1`, the activation is -1.6%.

As to `CC(C)C(C#CC1CC1)N(Cc1ccc2c(c1)OCO2)C(N)=NC(=O)/C=C/c1cccc(C(F)(F)F)c1` (stereo unspecified), the activation is -1.84%.

In the case of `COC(=O)c1ccccc1-n1cc(COC(=O)NCCc2ccccc2)nn1`, the activation is -1.12%.

Consider `CCn1c(=O)n2n(c1=O)[C@@]1(C=C3CCCC[C@H]32)N=C(NC(=O)c2ccccc2)N(Cc2ccccc2)[C@H]1Cc1ccccc1`, for which the activation is -1.66%.

In the case of `COc1ccccc1-c1nnc(NC(=O)c2ccc3ncsc3c2)o1`, the activation was 0.27%.

`CCOC(=O)c1c(NC(=S)SC)sc(C(=O)N2CCc3ccccc3C2)c1C`: the activation was -0.64%.

Take `Cc1cc(NC(=O)c2ccco2)c(=O)n(Cc2c(F)cccc2Cl)c1`: the activation was -1.23%.

On to `O=C1CCC2(CCC(c3ccc(Cl)cc3)CC2)N1CCO` (stereo unspecified), for which the activation is -1.42%.

In the case of `O=C(N/N=C/c1sc(N2CCCCC2)nc1-c1cccs1)c1cccnc1`, the activation is -1.2%.

Regarding `COc1ccc(-n2c(COc3ccc(C)cc3)nnc2SCC(=O)Nc2ccc(Oc3ccccc3)cc2)cc1`, the activation was -1.71%.

`Cc1cccc(NC(=O)/C=C/c2ccc3c(c2)OCO3)n1`: the activation was 1.53% (active).

With `CCOC(=O)c1ccn(S(=O)(=O)c2ccc(C)cc2)c1-c1ccccc1`, the activation was -1.27%.

As for `COc1ccc(-n2c(COc3ccccc3)nnc2SCC(=O)Nc2ccc3c(c2)OCO3)cc1`, the activation is -1.47%.

As to `Cc1ccccc1CN1CCCCC(NC(=O)Nc2ccccc2F)C1=O` (stereo unspecified), the activation was -1.37%.

For the molecule `CCSC1=C(C#N)C(=O)n2c1cc1c2CCCC1`, the activation is -0.32%.

`COc1cccc(-c2cnc(OC(C)(C)C)nc2OC(C)(C)C)c1`: the activation is -1.2%.

`Cc1ccc(-n2c(SCC(=O)Nc3ccc(S(=O)(=O)Nc4nccs4)cc3)nnc2-c2ccccn2)cc1`: the activation was -0.88%.

In the case of `COC(=O)[C@]12C[C@H](CC(=O)NCCc3ccccc3OC)C(=O)N(Cc3ccco3)C1=C[C@H](C(C)C)O[C@@H]2C1CC1`, the activation was -1.3%.

As to `Cc1cc(S(=O)(=O)N2CCOCC2)ccc1OCC(=O)Nc1cccc(C(F)(F)F)c1`, the activation is -1.62%.

As to `Nn1c(SCC(=O)Nc2cccc3ccccc23)nnc1-c1cc(-c2ccc(F)cc2)n[nH]1`, the activation is -1.45%.

In the case of `O=S1(=O)c2ccc(N3CCN(Cc4ccccc4F)CC3)cc2Oc2ccccc2CN1Cc1cn(Cc2ccc(Cl)cc2)nn1`, the activation is -1.5%.

Consider `O=S(=O)(c1ccc(Br)cc1)c1nc(-c2ccccc2)oc1N1CCOCC1`, for which the activation is -0.79%.

`O=C(Nc1ccccc1[N+](=O)[O-])C1C(c2ccccc2)=C1c1ccccc1`: the activation was -1.13%.

Regarding `CCOC(=O)[C@]12CCCC=C1N(Cc1ccc(OC)cc1)C(=O)[C@@H]2CC(=O)NCc1cccs1`, the activation is -1.35%.

Turning to `O=C(O)c1cccc(N=NN2CCCCCC2)c1`, the activation was 1.23% (active).

`CCCn1nc(C(=O)NNC(=O)CSCC(=O)Nc2cc(C)on2)c2ccccc2c1=O`: the activation was -0.87%.

On to `O=C1CC(c2ccc3c(c2)OCO3)N=C2N(CC3CC3)C/C(=C/c3ccccc3)N12` (stereo unspecified), for which the activation was -1.93%.

For the molecule `CCOC(=O)[C@]12CCCC3=C1N(CCC3)C(=O)[C@@H](CC(=O)NCC13CC4CC(CC(C4)C1)C3)C2`, the activation was -0.93%.

In the case of `COc1ccc(-n2c(SCC(=O)Nc3ccccc3-c3ccccc3)nnc2-c2cccnc2)cc1`, the activation was -1.34%.

`Brc1ccc2nc(-c3ccccc3)c(Cc3ccccc3)n2c1`: the activation is -0.45%.

As for `C/C=C/C(=O)OCc1csc(CC(=O)Nc2ccccc2C)n1`, the activation is -0.39%.

Take `Cc1ccc(NC(=O)CSc2nnc(COc3ccccc3C)o2)cc1`: the activation is -1.56%.

For the molecule `C=CCN1C(=O)[C@H](CC(=O)NCCCN2CCCC2=O)[C@@]2(C(=O)OCC)CCCC=C12`, the activation was -0.32%.

With `NC(=O)c1c(NC(=O)c2ccccc2)sc2c1CCCC2`, the activation was 2.15% (active).

Consider `C=CCN1C(=O)[C@@H](CC(=O)N2CCN(C(=O)c3ccco3)CC2)[C@]2(C(=O)OC)CCCCC=C12`, for which the activation was -0.85%.

With `c1ccc2sc(NN=C3CCCC3)nc2c1`, the activation was 1.21% (active).

Consider `Oc1ccccc1-c1cc(-c2ccc(Cl)cc2)n[nH]1`, for which the activation was 3.08% (active).

In the case of `CC(C)c1ccc(C=NNc2ccc([N+](=O)[O-])cn2)cc1`, the activation was 1.01% (active).

Take `Cc1cc(N=Nc2ccc3ccccc3c2)ccc1O`: the activation is 1.92% (active).

In the case of `CC(CCN1CCC(C(O)(c2ccccc2)c2ccccc2)CC1)Oc1ccc([N+](=O)[O-])cc1Cl` (stereo unspecified), the activation is -0.24%.

In the case of `O=C(O)c1ccc([N+](=O)[O-])cc1Sc1ccsc1`, the activation is -1.44%.

Take `Brc1ccc(C2CC(c3ccccc3)=Nc3ccccc3N2)cc1` (stereo unspecified): the activation is 0.69%.

`Cc1ccc(NC(=O)c2ccc(Cl)nc2)cc1S(=O)(=O)N1CCOCC1`: the activation was -1.53%.

Take `CCCn1nc(C(=O)Nc2ccc3nc(C)sc3c2)c2ccccc2c1=O`: the activation is 8.45% (active).

Consider `Cc1ccc(OCc2nnc(SC3CCc4ccccc4C3=O)n2C)cc1` (stereo unspecified), for which the activation was -0.36%.

As for `Cc1ccc2nc(SCc3nnc(-c4ccccc4[N+](=O)[O-])o3)c(C#N)cc2c1`, the activation is -1.27%.

For the molecule `C=C(C)C#CC(Cc1ccccc1)N(CC1CC1)/C(N)=N/C(=O)OCc1ccccc1` (stereo unspecified), the activation was -1.98%.

`CSc1nc2nc3c(c(=O)n2[nH]1)CCC3`: the activation is -1.17%.

Consider `O=C(Nc1ccccc1F)c1ccc2c(c1)OCO2`, for which the activation is 1.22% (active).

On to `O=C(O)c1n[nH]nc1-c1ccccc1`, for which the activation is -1.32%.

Take `CC(C)(C)NC(=O)C(c1cccnc1)N(C(=O)c1cnco1)c1ccc(C(C)(C)C)cc1` (stereo unspecified): the activation was -2.05%.

For the molecule `CCC(NC(=O)c1cc(COc2ccc(F)c(F)c2)on1)c1ccncc1` (stereo unspecified), the activation is -0.62%.

`COc1ccc(Cn2ccc3ccc(-c4ccc5ccn(Cc6ccccc6C)c5c4)cc32)cc1`: the activation was -0.43%.

Consider `CNc1ccc([N+](=O)[O-])cc1C(=O)O`, for which the activation is -1.81%.

Take `Cc1cc(C)n2ncc(C(=O)Nc3ccc4c(c3)OCCO4)c2n1`: the activation was -1.35%.

With `Cc1ccc(NC(=O)Nc2cc(C)nn2-c2ccccc2)cc1`, the activation is -0.89%.

`Cc1cccc(NC(=O)c2ccc3ccccc3n2)n1`: the activation was 1.11% (active).

With `COc1ccc(C)cc1S(=O)(=O)NCCc1ccccc1`, the activation was -0.72%.

As to `O=C(Nc1ccccc1)Nc1nc2ccccc2s1`, the activation was 2.17% (active).

As to `CC(C)(C)C1CCC(=NNC(=O)c2ccc(Br)o2)CC1` (stereo unspecified), the activation is -0.04%.

For `O=C1CC[C@@]23CCCN2C(=O)CCC[C@H]3[C@H]1Cc1ccccc1`, the activation was -1.31%.

Consider `CCC(C)[C@@H](C(=O)OC)N(CCc1cn(Cc2ccccc2)nn1)S(=O)(=O)c1ccccc1Br` (stereo partly specified), for which the activation was -1.79%.

Consider `O=C(CCn1nnc2ccccc2c1=O)N[C@@H](Cc1c[nH]c2ccccc12)C(=O)O`, for which the activation was -1.08%.

With `CCCNC(=O)Nc1ccc2c(c1)C(=O)N(C)[C@H]1CC[C@H](CC(=O)NCC3CCCCC3)O[C@@H]1CO2`, the activation is -1.84%.

As to `Cc1cc(NS(=O)(=O)c2ccc(NC(=O)CSc3nnc(SCc4ccc(F)cc4)s3)cc2)nc(C)n1`, the activation was -1.33%.

In the case of `C=CCN1C(=O)[C@@H](CC(=O)NCC2CCCCC2)[C@]2(C(=O)OC)CCCCC=C12`, the activation was -1.59%.

For `Brc1ccccc1C1N=C(c2ccccc2)NO1` (stereo unspecified), the activation is 1.18% (active).
